Compound activity as filed in PubChem.
PfHsp40 yeast = restores yeast growth despite PfHsp40 toxicity. growth rescue, % at 12.5 µM. 340,000 tested, 0.68% active. S. cerevisiae expressing PfHsp40, growth rescue, ATP luminescence. AID 504582; in the data active means growth rescue above about 28%, passing the limit was not always enough;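 further: yeast W303a lacking pdr1 and pdr3 grown in galactose medium; growth measured after three days at 30 °C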
PrP UTR inh = inhibition of PrP 5' UTR reporter expression. cell-based PrP 5' UTR mRNA reporter, plate reader. inhibition, % (test concentration not listed). 340,000 tested, 0.35% active. AID 488862; in the data active means inhibition above about 52%; further: 0 = median of the neutral control wells
PriA SSB inh = K. pneumoniae PriA-SSBct interaction inhibition; AlphaScreen SSBct-PriA binding, biotinylated peptide; inhibition, % at 33 µM; 430,000 tested, 0.6% active; AID 1272365; in the data active means inhibition mostly above about 37%, no sharp cut-off; inactive means mostly below about 20%;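 further: plate controls were negative control peptide for no effect and reference peptide for full effect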
PrPC TRFRET = reduces human prion protein on the cell surface. P04156. cell surface PrPC, TR-FRET read-out. inhibition, % at 13.8 µM. 370,000 tested, 0.43% active; in the data active means inhibition above about 24%; further: 0% = median of the test wells and 100% = reference compound wells
MazEF act = increases E. coli MazEF RNase cleavage of RNA | FAM/BHQ RNA-DNA oligo cleavage fluorescence, 5 h | activation, % at 20 µM | 350,000 tested, 0.32% active | AID 504720; in the data active means activation above about 50%
Target sequence (P0AE70 whole entry, looked up): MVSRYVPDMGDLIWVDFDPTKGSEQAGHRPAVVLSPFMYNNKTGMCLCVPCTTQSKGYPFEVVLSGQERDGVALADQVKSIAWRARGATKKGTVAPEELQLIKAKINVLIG
Numbers without * were called inactive; ! = a repeat was not active. An excerpt weighted towards active compounds, which were near 1.8% of everything screened.

For COc1ccc(S(=O)(=O)NCC(c2cccnc2)N2CCOCC2)cc1OC (centres undefined) the results were PriA SSB inh -3.
CCN1C(=O)N[C@@H](c2ccccc2)[C@@H](C(=O)OC)[C@H]1C was read as PfHsp40 yeast 33*, PrP UTR inh -25, PriA SSB inh 0, PrPC TRFRET 2 and MazEF act 1.
For O=C(NCCc1ccccc1)C1CCN(C(=O)c2sccc2-n2cccc2)CC1 the results were PfHsp40 yeast -1, PrP UTR inh -29, PriA SSB inh 4, PrPC TRFRET -2 and MazEF act 8.
For Cn1c(=O)c2[nH]c(CNc3ccc(C(=O)O)cc3)nc2n(C)c1=O the results were PfHsp40 yeast -1, PrP UTR inh -15, PriA SSB inh 72*, PrPC TRFRET 8 and MazEF act -19.
For COc1cc(NC(=O)CSc2nnc3n2C(C)(C)Cc2ccccc2-3)cc(OC)c1 the results were PfHsp40 yeast 0, PrP UTR inh -7, PriA SSB inh -6, PrPC TRFRET 0 and MazEF act 26.
COC(=O)/C=C1\C(=O)N(c2nc3ccccc3s2)C(=S)N1c1ccc(F)cc1 was read as PfHsp40 yeast -1, PrP UTR inh -49, PriA SSB inh -8, PrPC TRFRET 5 and MazEF act 58*.
c1ccc(CSc2ccc(-c3ccccn3)nn2)cc1 was read as PfHsp40 yeast 112*, PrP UTR inh -68, PriA SSB inh 2, PrPC TRFRET 23 and MazEF act -2.
For Cc1nnc(N2C(=O)C(O)=C(C(=O)c3ccco3)C2c2ccc(C(C)C)cc2)s1 (centres undefined) the results were PfHsp40 yeast 1, PrP UTR inh -7, PriA SSB inh -3, PrPC TRFRET 2 and MazEF act 62*.
For CC1CCc2sc(-c3n[nH]c(=S)o3)cc2C1 (centres undefined) the results were PfHsp40 yeast 330*, PrP UTR inh -23, PriA SSB inh 6, PrPC TRFRET -1 and MazEF act -2.
`C/C(=N\NC(N)=O)c1cc(Cl)cc(Cl)c1O` gave PrPC TRFRET -5 and MazEF act 11.
Screening Cc1csc(N(C)C(=O)CSc2nnc(COc3cccc4ccccc34)o2)n1 returned PfHsp40 yeast 1, PrP UTR inh -9, PriA SSB inh -4, PrPC TRFRET 7 and MazEF act -2.
For COCCN(Cc1ccoc1)C(=O)NC(c1ccccc1)c1ccccc1 the results were PriA SSB inh -15.
`C=C(C)Cc1c(C)c(C#N)c2[nH]c3ccccc3n2c1=O` gave PfHsp40 yeast 131*, PrP UTR inh -15, PriA SSB inh -5, PrPC TRFRET 0 and MazEF act 6.
For O=C(Nc1ccc(N2CCCCC2)cc1)c1ccc([N+](=O)[O-])o1 the results were PfHsp40 yeast -1, PrP UTR inh -49, PriA SSB inh -1, PrPC TRFRET 20 and MazEF act 2.
COc1cccc(NC=C2C(=O)OC3(CCCCC3)OC2=O)c1 was read as PfHsp40 yeast 314*, PrP UTR inh -13, PriA SSB inh -5, PrPC TRFRET -1 and MazEF act -4.
`Cc1nc(SCC(=O)NC2CCS(=O)(=O)C2)c2c(C)c(C)sc2n1` (centres undefined) gave PfHsp40 yeast 1, PrP UTR inh -2, PriA SSB inh 5, PrPC TRFRET -6 and MazEF act -3.
O=C(CNC(=O)c1ccncc1)NN=Cc1ccccn1 was read as PriA SSB inh -12.
Screening COc1ccc(-c2csc(N(C)C(=O)c3cccs3)n2)cc1 returned PfHsp40 yeast 1, PrP UTR inh -61, PriA SSB inh -4, PrPC TRFRET -4 and MazEF act -6.
`C[C@@]12CCC=C[C@H]1[C@H](c1ccc3ccccc3c1Br)N(Cc1ccccc1)C2=O` gave PfHsp40 yeast 65*, PrP UTR inh -10, PriA SSB inh 5, PrPC TRFRET -6 and MazEF act -1.
COc1ccccc1NC(=S)NN=C(C)c1ccccn1 was read as PfHsp40 yeast 180*, PrP UTR inh 10, PriA SSB inh -20, PrPC TRFRET 21 and MazEF act 3.
Screening CCc1ccc(N2CCN(C(=O)c3ccc4c(c3)OCO4)CC2)cc1 returned PfHsp40 yeast 1, PrP UTR inh -12, PriA SSB inh 5, PrPC TRFRET 0 and MazEF act 3.
For CC1CCN(C2=C(NS(=O)(=O)c3ccc(Br)cc3)C(=O)c3ccccc3C2=O)CC1 the results were PfHsp40 yeast 2, PrP UTR inh -28, PriA SSB inh 70*, PrPC TRFRET -35 and MazEF act -16.
Screening COc1ccc(-c2nc(-c3ccncc3)no2)cc1 returned PfHsp40 yeast 0, PrP UTR inh -98, PriA SSB inh -11, PrPC TRFRET -1 and MazEF act 91*.
For CCN1CCN(CC(=O)Nc2cc(S(=O)(=O)N3CCCCC3)ccc2Cl)CC1 the results were PfHsp40 yeast 56*, PrP UTR inh -12, PriA SSB inh -7, PrPC TRFRET -5 and MazEF act 2.
For Cc1ccc(-c2nc3c(Cl)cc(C(F)(F)F)cn3c2Cc2cccc(F)c2)cc1 the results were PrPC TRFRET 3.
Screening c1ccc(-c2nc(N3CCOCC3)c3ccccc3n2)nc1 returned PfHsp40 yeast 0, PrP UTR inh -5, PriA SSB inh 62*, PrPC TRFRET -15 and MazEF act 3.
`Cc1ccc(-n2nnnc2SC(C)C(=O)Nc2ccccc2-c2ccccc2)cc1` (centres undefined) gave PfHsp40 yeast -1, PrP UTR inh -15, PriA SSB inh -21, PrPC TRFRET 10 and MazEF act -3.
Screening CCCNc1nc2c(c(=O)n(C)c(=O)n2C)n1CCCc1ccccc1 returned PfHsp40 yeast 1, PrP UTR inh -48, PriA SSB inh 10, PrPC TRFRET 1 and MazEF act 8.
Screening CCCCSc1nc(C)[nH]c1[N+](=O)[O-] returned PfHsp40 yeast -2, PrP UTR inh -9, PriA SSB inh 3, PrPC TRFRET 2 and MazEF act -4.
`CC1=Nc2ccccc2/C1=C\c1nc(-c2ccc(C(F)(F)F)cc2)oc1O` gave PfHsp40 yeast 0, PriA SSB inh 9, PrPC TRFRET -1 and MazEF act 57*.
O=C(O)c1ccc2c(n1)NCCC2 was read as PriA SSB inh 94*.
`O=C(CSc1ccc(F)cc1)N1CCC(c2nnc(C3CC3)o2)CC1` gave PriA SSB inh -5.
Screening O=C(CN(CCc1ccccc1)Cc1ccccc1)Oc1ccccc1P(=O)(O)O returned PfHsp40 yeast 1, PrP UTR inh -3, PriA SSB inh 92*, PrPC TRFRET 3 and MazEF act 5.
For CN1C(=O)C(=O)C(=C(O)c2ccccc2)C1c1ccc([N+](=O)[O-])cc1 (centres undefined) the results were PriA SSB inh 0.
Screening CC[n+]1c(/C=C/C=C/N(C(C)=O)c2ccccc2)sc2cc(OC)ccc21 returned PriA SSB inh 22, PrPC TRFRET 1 and MazEF act 506*.
